Compound activity: PubChem BioAssay, National Center for Advancing Translational Sciences (NCATS)
G9a block: qHTS Assay for Inhibitors of Histone Lysine Methyltransferase G9a; Histone-lysine N-methyltransferase EHMT2 (Homo sapiens), Q96KQ7; G9a H3K9 monomethylation, AlphaScreen, 2 h; Potency, µM (series often up to 102 µM), inactives show top-dose activity, negative = inhibition, usual class: inhibitors; 8.8% of 350,000 active; further: on the % scale 0 is the no-effect control and ±100 the full control effect; nearly all actives have a fitted effect of over 75% in size
Target sequence (Q96KQ7 913-1193 limits assumed): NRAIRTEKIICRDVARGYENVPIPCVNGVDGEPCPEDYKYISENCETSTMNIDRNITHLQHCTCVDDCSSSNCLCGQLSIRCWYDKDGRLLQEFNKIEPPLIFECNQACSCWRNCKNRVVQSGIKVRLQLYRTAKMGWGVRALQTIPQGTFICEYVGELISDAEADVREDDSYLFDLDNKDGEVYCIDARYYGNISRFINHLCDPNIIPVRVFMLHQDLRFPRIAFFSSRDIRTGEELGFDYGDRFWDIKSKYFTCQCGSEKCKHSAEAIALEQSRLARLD
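Using a bead-based AlphaScreen, monomethylated H3K9 product from 2 h room-temperature reactions (G9a 20 nM, peptide 500 nM, SAM 20 uM) was detected with 0.5 ug/mL rabbit anti-H3K9me1 antibody.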
JMJD2A Tudor: qHTS Assay for Inhibitors of JMJD2A-Tudor Domain | Lysine-specific demethylase 4A (Homo sapiens), O75164 | AlphaScreen JMJD2A-Tudor / H3K4me3 peptide binding | Potency, µM (doses to about 114 µM), inactives show at the top dose activity change, negative = inhibition, actives largely listed as inhibitors | 4.4% of 390,000 active; further: on the % scale 0 is the no-effect control and ±100 the full control effect; nearly all actives have a fitted effect of over 50% in size
BAZ2B inh: qHTS Assay for Inhibitors of BAZ2B; Bromodomain adjacent to zinc finger domain protein 2B (Homo sapiens), Q9UIF8; AlphaScreen BAZ2B-H3K14Ac peptide displacement; Potency, µM (series often up to 114 µM), for inactives: at the top dose activity change, negative = inhibition, actives largely listed as inhibitors; 4.4% of 360,000 active; AID 504333, 2011; further: on the % scale 0 is the no-effect control and ±100 the full control effect; nearly all actives have a fitted effect of over 60% in size
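Inhibition is scored as reduced AlphaScreen emission. The BAZ2B/b-H3(5-23)K14Ac complex (50 nM each) in PBS pH 7.4, 0.01% Tween-20 meets compound (up to 110 uM) for 30 min at RT before bead addition.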
GLS inh: qHTS for Inhibitors of Glutaminase (GLS); Potency, µM (titrated, usually from 45.5 µM), without a hit: top-dose activity change, negative = inhibition, actives largely listed as inhibitors; Glutaminase kidney isoform, mitochondrial (Homo sapiens), O94925; 0.21% of 410,000 active; GLS enzymatic activity, qHTS titration; further: on the % scale 0 is the no-effect control and ±100 the full control effect
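Read-out is an Amplex red fluorescence increase coupled through glutamate oxidase and HRP, measured before and after 30 min room-temperature incubation. hKGA is in 45 mM KH2PO4 (pH 8.2) with 0.02% Tween-20; glutamine added as 1mM solution.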
HP1b chromo inh: HTS for Inhibitors of HP1-beta Chromodomain Interactions with Methylated Histone Tails; AID 540317, 2011; AlphaScreen HP1-beta / biotin-H3K9me3 peptide binding; Potency, µM (titrated, usually from 114 µM), without a hit: at the top dose activity change, negative = inhibition, hits mostly inhibitors; 0.56% of 390,000 active; further: nearly all actives have a fitted effect of over 70% in size
Target sequence (P83916 whole entry, looked up): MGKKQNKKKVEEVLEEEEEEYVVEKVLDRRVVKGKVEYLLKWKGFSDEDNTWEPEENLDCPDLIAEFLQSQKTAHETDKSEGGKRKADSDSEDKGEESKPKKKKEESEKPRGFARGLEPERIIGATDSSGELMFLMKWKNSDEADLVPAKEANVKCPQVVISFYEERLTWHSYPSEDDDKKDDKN
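AlphaScreen: HP1-beta (50 nM) preformed 30 min with biotin-H3(1-18)K9me3 peptide (50 nM) in PBS pH 7.4, 0.01% Tween-20. Compound added for 30 min at RT, then streptavidin donor/nickel chelate acceptor beads (10 ug/mL) for 30 min.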
* = called active by the depositor; u = inconclusive; x = not tested or not shown; ! = not active in a repeat; [ ] = another dose, or the depositor's remark. Shown are actives, neighbours in structure and some others; about 10% of the full set was active somewhere. The call rests on the fitted dose curve; in most records, active means well fitted curve in the direction sought with a large enough effect; inconclusive means small, poorly fitted or top-dose-only effect, or another doubt; inactive means no such curve, though single readings can be large; an effect the other way counts as inactive or inconclusive. Potency means the concentration at half of the fitted maximal effect.

SMILES | G9a block | JMJD2A Tudor | BAZ2B inh | GLS inh | HP1b chromo inh
Cc1ccc(-c2cc(C(=O)N3CCCC3)c3ccccc3n2)s1 | 20.5% | 2.9% | -9.7% | -10.1% | 43.8%
CC1CCN(c2ccccc2NC(=S)NC(=O)c2cccs2)CC1 | 15.1%[12.7 µM] | u | 35.5µM* | 0.6% | u
O=C(O)c1cnn2c1C(=O)N(Cc1cccs1)CC2 | 39.8µM* | u | 22.4µM* | 0.0% | 31.6µM*
O=C(NCCNC(=O)c1ccc(-c2cc(Cl)ccc2Cl)o1)c1cnccn1 | x | x | x | 1.8% | x
COc1ccc(-c2[nH]ncc2CN2CCC(O)(c3ccc(Cl)cc3)CC2)cc1 | x | -20.0% | -11.6% | -3.3% | 30.5%
Cc1ccc(NC(=O)CSc2nnc(-c3ccccc3C)o2)cc1C | u | 1.1%[57.1 µM] | -21.0% | 6.0% | 12.9%
CCOc1ccccc1C(=O)Nc1cc2c(cc1N1CCOCC1)n(C)c(=O)n2C | -16.3%[59 µM] | -21.6% | u | 10.0% | -10.5%
COc1ccc(-c2cc(C(=O)NNC(=S)NC(=O)c3c(-c4ccccc4)noc3C)[nH]n2)cc1 | 44.7µM* | -15.6% | -20.1% | 2.4% | 22.1%
O=C(NCc1ccccc1)c1ccc2nc(-c3ccco3)c(-c3ccco3)nc2c1 | 1.78µM* | 20µM* | 50.1µM* | -20.1% | -94.1%
Cc1csc(NC(=O)CNS(=O)(=O)c2cccs2)n1 | 47.2%[12.7 µM] | 8.91µM* | -2.2% | u | 4.7%
CCCCNC(=O)c1ccccc1Cl | -0.4% | -1.5% | 1.0% | 4.0% | 33.6%
Oc1ccc(Br)cc1/C=N/N1CCN(Cc2cccc3ccccc23)CC1 | x | u | -38.5% | 8.3% | -1.7%
OCc1ccc(O)c2ncccc12 | 1.1%[0.501 µM] | 39.8µM* | 1.41µM* | 10.4% | 20.8%
O=C(NC1CCCCC1)C1c2ccccc2OCC(=O)N1Cc1ccco1 (stereo not drawn) | x | x | x | 0.9% | x
S=c1[nH]nc(-c2ccncc2)n1Cc1ccccc1 | 10µM* | 7.94µM* | x | 20.5% | 25.8%
O=S(=O)(c1ccc(NC(=S)N/N=C/c2ccc(O)c(O)c2)cc1)N1CCOCC1 | x | u | u | u | -14.2%
COc1cc(NC(=O)Cn2c(=O)n(Cc3ccccc3Cl)c(=O)c3cc(OC)c(OC)cc32)cc(OC)c1 | 5.5%[59 µM] | -13.7% | 2.6% | -22.8% | 7.1%
C/C(CCC(C)C)=N\NC(=S)Nc1cc(S(=O)(=O)N2CCOCC2)ccc1N1CCOCC1 | 25.1µM* | -36.2% | -31.9% | 0.0% | -22.4%
O=C(NC(=S)N1CCN(C2CCCCC2)CC1)c1ccccc1 | 50.1µM* | -16.9% | -23.8% | 0.8% | -11.2%
COC(=O)Cn1c2ccccc2c2nc(=O)cc(C)n21 | -3.0% | -14.6% | 9.2% | -5.6% | 41.1%
Nc1nc(CN2CCN(Cc3ccccc3)CC2)nc(N2CCCc3ccccc32)n1 | x | -21.4% | u | 0.9% | 13.6%
CC1=NOC(=O)/C1=C\c1ccc(-c2ccc(Cl)c(C(=O)O)c2)o1 | 15.8µM* | 79.4µM* | 79.4µM* | -5.8% | u
COc1cc(/C=C/C(=O)c2c(O)cc(C)oc2=O)cc(OC)c1O | 44.7µM* | -34.6%[57.1 µM] | u | 0.5% | 12.9%
CCn1ccnc1CNC(=O)CC1C(=O)NCCN1CC(c1ccccc1)c1ccccc1 (stereo not drawn) | x | -17.4% | -0.7% | -2.6% | 30.2%
C/C(=N/Nc1ccnc2cc(Cl)ccc12)c1ccc(N)cc1 | 1.78µM* | u | 44.7µM* | 15.8% | -8.1%
SMILES | G9a block | JMJD2A Tudor | BAZ2B inh | GLS inh | HP1b chromo inh
CCOc1ccccc1NC(=O)NCc1noc2ccc(C)cc12 | 7.5%[59 µM] | 9.2% | u | -4.0% | 39.3%
O=C(O)CCCN1C(=O)/C(=C\c2ccccc2OCc2ccccc2)SC1=S | 39.8µM* | 56.2µM* | 50.1µM* | 31.3% | u
CCCOc1ccc(OC(=O)c2cn(-c3ccc(OC)cc3)c(=O)c3ccccc23)cc1 | 7.0%[59 µM] | -8.7% | -1.2% | 6.8% | 17.5%[57 µM]
CCc1nc2ccc(C(=O)Nc3cccc(NS(C)(=O)=O)c3)cn2c1N(C)C(=O)c1cccc(OC)c1 | x | x | x | 2.6% | x
C=CCn1c(C(CCCC)CC(C)O)n[nH]c1=S (stereo not drawn) | u | u | 3.5% | 0.4% | 28.9%
CC(=O)[C@@H]1CC[C@@H]2[C@@H]3C[C@H](C)C4=CC(=O)CC[C@@]4(C)[C@H]3[C@H](O)C[C@]21C | 25.4%[21.5 µM] | x | x | -0.4%[20 µM] | x
O=C1NC(c2cccc([N+](=O)[O-])c2)=CCN1c1ccccc1O | 18.9µM* | -11.5% | -21.4% | 20.8% | 13.3%[57 µM]
Cc1cc(C)nc(SCC(=O)c2ccc(O)cc2O)n1 | 39.8µM* | -11.7% | -4.6% | 5.6% | 63.1%
CCc1ccc(NC(=O)CN2CCN(C3CCCCC3)C(=O)C2=O)cc1 | -0.1%[12.7 µM] | -8.3% | -16.6% | -5.5% | 16.5%
COc1cccc(CNC(=O)CN2C(=O)CCn3nc(-c4cn(C)c5ccccc45)cc32)c1OC | 3.0%[59 µM] | -12.8% | -13.8% | -7.4% | 22.5%[57 µM]
COc1ccc(OC)c(S(=O)(=O)NC(=O)C2(C)CCN2C(=O)CC2CCCC2)c1 (stereo not drawn) | x | x | x | 3.7% | x
O=C1Nc2ccc(I)cc2/C1=C/c1cc(Br)c(O)c(Br)c1 | 21.2µM* | x | x | x | x
Nn1c(SCC(=O)N2CCN(S(=O)(=O)c3ccc(Cl)cc3)CC2)nnc1-c1cccs1 | 13.9%[12.7 µM] | -32.3% | -4.9% | -0.6% | 13.3%
Cc1ccc(C(=O)NNC(=S)NC(=O)c2ccc(Cl)cc2)cc1 | 39.8µM* | -26.9% | 4.9% | 17.6% | 2.2%
O=C(CCc1ccccc1)NCC(=O)N/N=C/c1ccc(O)cc1O | 7.9% | -10.5% | 1.8% | 18.1% | 35.2%
CCn1c(C)c(P(=O)(N2CCOCC2)N2CCOCC2)c2ccccc21 | 9.5% | 2.4% | 2.8% | 4.7% | 24.5%
CCOc1ccc(N=C(/C(C(=O)C(=O)N2CCOCC2)=C(\O)c2ccccc2)c2ccccc2)cc1 | 50.1µM* | -17.2% | -29.0% | 16.0% | 13.0%
COc1ccccc1CNc1cc(-c2ccccc2Cl)ncn1 | 1.2%[0.501 µM] | x | x | x | x
